Results from the supplement of paper PMC10849652.
Of roughly 8,800 targets only a part is listed; those with a hit were picked by preference. About 0.5% of all pairs of compound and target were hits.

Compound: C1=CC(=CC=C1C2=NC3=C(N2)C=C(C=C3)C(=O)N)OC4=CC=C(C=C4)Cl
Assay: log2 fold change, soluble protein after heating vs DMSO (PISA); higher = thermal stabilisation; K562 lysate, 10 uM; active = over 0.2 and 3.5 SD of the protein, either way, in both replicates (recomputed)
Outline: (§1)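 Soluble protein was defined as the supernatant remaining after 21,000xg for 90 min, following pooling of heated aliquots and adjustment to 0.5% NP-40 at 4°C. Before that, crude K562 extract at 1 mg/mL protein in PBS pH 7.4 with 1 mM MgCl2 was treated with 10 μM compound for 30 min and heated for 3 min across 48°C-58°C. Quantification used TMTpro 16plex LC-MS/MS with channel sums equalised, and values are log-two fold changes in thermal stability relative to solvent controls from duplicates.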

UniProt Q7L0Q8, sequence (Q7L0Q8 whole entry, looked up): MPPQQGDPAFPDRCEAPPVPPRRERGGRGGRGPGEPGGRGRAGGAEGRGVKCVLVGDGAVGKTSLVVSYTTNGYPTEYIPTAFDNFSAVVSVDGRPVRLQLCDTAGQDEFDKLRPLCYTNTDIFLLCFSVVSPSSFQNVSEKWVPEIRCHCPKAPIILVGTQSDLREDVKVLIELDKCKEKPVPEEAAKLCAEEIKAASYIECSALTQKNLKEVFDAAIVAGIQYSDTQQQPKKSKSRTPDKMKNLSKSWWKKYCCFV
UniProt Q96E14, sequence (Q96E14 whole entry, looked up): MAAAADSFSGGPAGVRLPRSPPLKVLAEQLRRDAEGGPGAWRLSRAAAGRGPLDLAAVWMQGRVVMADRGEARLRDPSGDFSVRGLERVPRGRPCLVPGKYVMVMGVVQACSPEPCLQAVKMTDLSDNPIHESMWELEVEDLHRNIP
UniProt Q9BUV8, sequence (Q9BUV8 whole entry, looked up): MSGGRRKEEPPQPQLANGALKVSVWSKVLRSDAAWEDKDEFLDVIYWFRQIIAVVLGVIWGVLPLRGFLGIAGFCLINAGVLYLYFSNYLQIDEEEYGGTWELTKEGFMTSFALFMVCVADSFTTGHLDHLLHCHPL
UniProt Q8TC12, sequence (Q8TC12 whole entry, looked up): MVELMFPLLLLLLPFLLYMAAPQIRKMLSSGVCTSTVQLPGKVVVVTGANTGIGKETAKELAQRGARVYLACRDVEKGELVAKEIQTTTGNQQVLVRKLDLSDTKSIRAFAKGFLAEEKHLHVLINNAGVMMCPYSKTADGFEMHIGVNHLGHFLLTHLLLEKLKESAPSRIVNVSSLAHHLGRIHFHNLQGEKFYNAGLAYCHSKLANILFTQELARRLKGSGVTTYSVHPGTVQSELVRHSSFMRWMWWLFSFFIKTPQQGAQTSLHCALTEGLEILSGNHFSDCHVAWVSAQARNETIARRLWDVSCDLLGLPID
UniProt Q9NTN9, sequence (Q9NTN9 whole entry, looked up): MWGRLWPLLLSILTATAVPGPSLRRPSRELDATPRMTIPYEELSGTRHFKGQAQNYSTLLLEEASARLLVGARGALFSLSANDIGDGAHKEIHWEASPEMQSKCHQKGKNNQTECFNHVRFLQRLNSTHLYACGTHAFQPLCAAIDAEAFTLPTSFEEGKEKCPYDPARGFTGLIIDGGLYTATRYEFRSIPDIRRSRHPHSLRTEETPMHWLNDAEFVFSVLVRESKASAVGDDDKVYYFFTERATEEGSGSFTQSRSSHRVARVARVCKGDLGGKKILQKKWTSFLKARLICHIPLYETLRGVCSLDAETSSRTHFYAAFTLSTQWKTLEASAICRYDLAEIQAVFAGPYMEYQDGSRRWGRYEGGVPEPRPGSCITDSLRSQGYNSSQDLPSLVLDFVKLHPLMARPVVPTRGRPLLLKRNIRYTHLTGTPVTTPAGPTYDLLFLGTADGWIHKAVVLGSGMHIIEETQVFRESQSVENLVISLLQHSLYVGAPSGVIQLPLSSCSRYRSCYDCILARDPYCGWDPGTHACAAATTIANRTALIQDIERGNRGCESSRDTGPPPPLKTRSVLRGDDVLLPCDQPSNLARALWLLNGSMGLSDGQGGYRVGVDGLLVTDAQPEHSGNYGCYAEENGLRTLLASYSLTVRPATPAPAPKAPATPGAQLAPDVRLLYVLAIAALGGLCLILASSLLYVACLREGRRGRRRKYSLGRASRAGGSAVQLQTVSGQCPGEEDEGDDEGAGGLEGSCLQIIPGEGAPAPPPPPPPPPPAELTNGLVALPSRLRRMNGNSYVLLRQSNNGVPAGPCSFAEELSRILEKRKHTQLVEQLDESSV
UniProt Q9UPW6, sequence (Q9UPW6 whole entry, looked up): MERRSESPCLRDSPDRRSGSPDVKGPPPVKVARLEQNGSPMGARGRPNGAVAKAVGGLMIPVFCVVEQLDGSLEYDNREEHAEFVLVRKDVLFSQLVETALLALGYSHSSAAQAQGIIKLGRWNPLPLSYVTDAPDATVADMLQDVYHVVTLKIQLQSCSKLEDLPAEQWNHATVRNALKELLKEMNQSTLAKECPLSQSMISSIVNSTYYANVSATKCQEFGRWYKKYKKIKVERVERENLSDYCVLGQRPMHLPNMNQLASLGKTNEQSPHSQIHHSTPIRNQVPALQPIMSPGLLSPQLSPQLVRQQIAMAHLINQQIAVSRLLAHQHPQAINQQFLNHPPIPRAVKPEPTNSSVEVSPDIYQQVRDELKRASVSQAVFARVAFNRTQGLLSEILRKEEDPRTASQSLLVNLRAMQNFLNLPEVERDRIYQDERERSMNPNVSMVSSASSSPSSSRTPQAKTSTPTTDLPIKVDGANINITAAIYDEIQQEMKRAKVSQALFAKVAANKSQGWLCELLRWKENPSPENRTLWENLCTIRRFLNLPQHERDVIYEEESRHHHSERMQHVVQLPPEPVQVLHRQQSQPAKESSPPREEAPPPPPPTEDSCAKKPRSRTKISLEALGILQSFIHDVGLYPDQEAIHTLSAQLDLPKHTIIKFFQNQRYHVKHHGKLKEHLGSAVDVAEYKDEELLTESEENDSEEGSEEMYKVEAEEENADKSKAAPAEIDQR
UniProt Q99496, sequence (Q99496 whole entry, looked up): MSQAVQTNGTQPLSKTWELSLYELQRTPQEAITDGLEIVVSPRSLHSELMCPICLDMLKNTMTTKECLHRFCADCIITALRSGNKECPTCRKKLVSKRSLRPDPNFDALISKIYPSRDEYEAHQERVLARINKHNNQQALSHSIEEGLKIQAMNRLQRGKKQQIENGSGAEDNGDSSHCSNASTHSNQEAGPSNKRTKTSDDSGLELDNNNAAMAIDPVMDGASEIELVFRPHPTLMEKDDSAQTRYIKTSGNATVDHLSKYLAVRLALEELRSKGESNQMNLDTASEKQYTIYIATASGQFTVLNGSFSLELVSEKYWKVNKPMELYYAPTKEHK
UniProt Q96K19, sequence (Q96K19 whole entry, looked up): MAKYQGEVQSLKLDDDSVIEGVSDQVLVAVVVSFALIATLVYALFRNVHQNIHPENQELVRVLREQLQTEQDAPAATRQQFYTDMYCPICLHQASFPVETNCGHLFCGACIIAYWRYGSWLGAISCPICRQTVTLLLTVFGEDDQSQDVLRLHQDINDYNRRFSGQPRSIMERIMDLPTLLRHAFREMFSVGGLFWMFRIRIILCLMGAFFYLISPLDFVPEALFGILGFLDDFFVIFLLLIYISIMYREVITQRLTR
UniProt O75582, sequence (O75582 whole entry, looked up): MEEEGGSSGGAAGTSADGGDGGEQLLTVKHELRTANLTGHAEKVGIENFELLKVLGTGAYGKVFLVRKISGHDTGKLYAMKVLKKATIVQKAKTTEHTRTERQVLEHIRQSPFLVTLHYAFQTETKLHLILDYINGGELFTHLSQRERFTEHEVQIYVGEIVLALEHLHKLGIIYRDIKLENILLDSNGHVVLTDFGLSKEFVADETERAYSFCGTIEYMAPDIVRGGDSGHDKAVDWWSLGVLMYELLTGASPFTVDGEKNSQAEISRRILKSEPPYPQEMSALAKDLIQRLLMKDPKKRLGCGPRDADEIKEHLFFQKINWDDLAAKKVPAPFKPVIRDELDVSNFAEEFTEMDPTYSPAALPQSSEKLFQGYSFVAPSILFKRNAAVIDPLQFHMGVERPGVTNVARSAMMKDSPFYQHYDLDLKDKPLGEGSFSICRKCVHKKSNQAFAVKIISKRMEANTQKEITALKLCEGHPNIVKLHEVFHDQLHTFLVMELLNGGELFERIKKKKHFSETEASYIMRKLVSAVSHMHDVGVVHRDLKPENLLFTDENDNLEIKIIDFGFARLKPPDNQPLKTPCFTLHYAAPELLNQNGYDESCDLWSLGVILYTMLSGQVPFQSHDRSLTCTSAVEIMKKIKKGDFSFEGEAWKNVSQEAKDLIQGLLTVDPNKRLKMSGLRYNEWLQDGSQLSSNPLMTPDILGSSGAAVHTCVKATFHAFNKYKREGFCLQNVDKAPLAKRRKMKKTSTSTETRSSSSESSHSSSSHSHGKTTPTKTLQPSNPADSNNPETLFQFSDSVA
UniProt P28702, sequence (P28702 whole entry, looked up): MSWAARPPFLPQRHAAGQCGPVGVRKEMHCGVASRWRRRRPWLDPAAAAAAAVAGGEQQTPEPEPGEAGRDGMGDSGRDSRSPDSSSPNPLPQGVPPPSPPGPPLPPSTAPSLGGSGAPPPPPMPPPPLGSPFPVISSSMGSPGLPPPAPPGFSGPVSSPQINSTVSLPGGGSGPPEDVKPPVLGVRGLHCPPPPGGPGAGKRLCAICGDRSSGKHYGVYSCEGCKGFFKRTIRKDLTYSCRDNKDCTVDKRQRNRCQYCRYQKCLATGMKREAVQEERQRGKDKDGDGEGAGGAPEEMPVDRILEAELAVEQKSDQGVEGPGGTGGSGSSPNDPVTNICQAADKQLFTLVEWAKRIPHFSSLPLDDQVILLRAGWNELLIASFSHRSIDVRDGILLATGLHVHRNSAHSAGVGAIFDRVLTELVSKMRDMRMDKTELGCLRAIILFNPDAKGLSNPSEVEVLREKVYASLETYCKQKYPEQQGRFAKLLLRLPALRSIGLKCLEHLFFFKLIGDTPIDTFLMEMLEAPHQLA
UniProt O75446, sequence (O75446 whole entry, looked up): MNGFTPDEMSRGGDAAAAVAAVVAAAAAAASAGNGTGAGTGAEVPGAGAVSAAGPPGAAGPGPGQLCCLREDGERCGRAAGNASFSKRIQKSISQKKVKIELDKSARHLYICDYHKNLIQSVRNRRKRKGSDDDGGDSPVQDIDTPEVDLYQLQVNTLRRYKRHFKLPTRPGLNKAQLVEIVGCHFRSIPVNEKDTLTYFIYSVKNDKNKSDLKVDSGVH
UniProt Q9BWG6, sequence (Q9BWG6 whole entry, looked up): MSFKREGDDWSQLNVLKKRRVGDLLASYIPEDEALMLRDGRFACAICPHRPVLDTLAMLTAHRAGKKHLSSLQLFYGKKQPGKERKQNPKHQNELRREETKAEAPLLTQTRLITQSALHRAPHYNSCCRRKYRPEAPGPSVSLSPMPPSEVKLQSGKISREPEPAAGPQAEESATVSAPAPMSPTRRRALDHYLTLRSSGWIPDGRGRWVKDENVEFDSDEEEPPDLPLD
UniProt Q9Y6D0, sequence (Q9Y6D0 whole entry, looked up): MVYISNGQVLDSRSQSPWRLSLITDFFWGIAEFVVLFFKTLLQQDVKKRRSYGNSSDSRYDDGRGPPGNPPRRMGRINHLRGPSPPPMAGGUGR

log2 fold change, inactive:
RAD54L2 (UniProt Q9Y4B4) -0.103
RMI2 (UniProt Q96E14) -0.121
SATB2 (UniProt Q9UPW6) 0.022
SCNM1 (UniProt Q9BWG6) 0.044
SERAC1 (UniProt Q96JX3) -0.235
RNF170 (UniProt Q96K19) -0.125
RPS6KA3 (UniProt P51812) 0.182
RHOU (UniProt Q7L0Q8) -0.096
RAD54L (UniProt Q92698) -0.005
RAB5IF isoform 5 (UniProt Q9BUV8) 0.082
RXRB isoform 3 (UniProt P28702) -0.038
RDH11 (UniProt Q8TC12) -0.02
SEMA4G isoform 2 (UniProt Q9NTN9) -0.063
RXRA (UniProt P19793) 0.008
RAP1B (UniProt F5GZG1) 0.101
RNF24 isoform 2 (UniProt Q9Y225) -0.053
QSER1, A0A3B3IRW6 0.054
S100A6 (UniProt P06703) -0.025
RPS6KA5 (UniProt O75582) 0.2
RYR1 (UniProt P21817) -0.174
RNF17 (UniProt Q9BXT8) 0.008
RNF2 (UniProt Q99496) -0.031
RNPC3 (UniProt Q96LT9) -0.059
ROBO2 isoform 3 (UniProt Q9HCK4) -0.013

Compound: C1=CC2=C(C=CC(=C2)/C=C\3/C(=O)NC(=NCC4=CC=CS4)S3)N=C1
Assay: as above
Outline: as §1

log2 fold change, inactive:
RAD54L2 (UniProt Q9Y4B4) -0.035
RMI2 (UniProt Q96E14) 0.206
SATB2 (UniProt Q9UPW6) -0.01
SAP30 (UniProt O75446) 0.025
RNF170 (UniProt Q96K19) 0.136
RHOU (UniProt Q7L0Q8) -0.054
RAB5IF isoform 5 (UniProt Q9BUV8) 0.001
RXRB isoform 3 (UniProt P28702) -0.014
RDH11 (UniProt Q8TC12) 0.015
SEMA4G isoform 2 (UniProt Q9NTN9) 0.032
RAD17 (UniProt O75943) -0.1
RHBDD1 (UniProt Q8TEB9) 0.19
RAP1B (UniProt F5GZG1) -0.048
QSER1, A0A3B3IRW6 -0.057
S100A6 (UniProt P06703) 0
RPS6KA5 (UniProt O75582) 0.014
SELENOK (UniProt Q9Y6D0) 0.02
RUFY2 isoform 1 (UniProt Q8WXA3) 0.02
RNF2 (UniProt Q99496) 0.036
